Compound activity deposited in PubChem BioAssay by National Center for Advancing Translational Sciences (NCATS).
Compounds with a hit are over-represented: about 3.8% of the library has one in this group of screens.
ATXN2 expr inh – Primary qHTS for Inhibitors of ATXN expression; AID 1745845, 2022; Potency, µM (doses to about 57 µM), usual class: inhibitors; hit rate 0.72% among 360,000; HEK-293 ATXN2-luciferase reporter, luminescence, 24 h; further: nearly all actives have a fitted effect of over 55% in size
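ATXN2-luciferase reporter cells (luciferase flanked by upstream and downstream ATXN2 gene portions) were treated 24 h at 37 °C with compounds at up to 57 uM. SteadyGlo luminescence gave expression; GF-AFC fluorescence gave viability.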
TGFb SMAD3 inh – qHTS for Inhibitors of TGF-b; AID 588855, 2011; HepG2 CAGA-GFP TGF-b/SMAD3 reporter, GFP fluorescence, 18 h; TGF-beta stimulated, 500 pg/mL final; Potency, µM (doses to about 46.1 µM), actives largely listed as inhibitors; hit rate 1.2% among 410,000; further: nearly all actives have a fitted effect of over 65% in size
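HEPG2 CAGA-GFP, 1000 cells/well; 2 h settle, 37 C; cpd via pin tool; TGF-b 500 pg/mL final; 18 h, 37 C; GFP imaging ex488/em500-530; %Activity normalised to -TGF-b and +DMSO controls; CRC fit, curve class.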
ATXN viability – Viability Counterscreen for Primary qHTS for Inhibitors of ATXN expression; Potency, µM (doses to about 56.7 µM), most hits filed as cytotoxic; S2 cells (HEK-293 line with an ATXN2-luciferase reporter) viability, CellTiter-Fluor protease fluorescence, 24 h; hit rate 0.49% among 400,000; further: nearly all actives have a fitted effect of over 40% in size
Nrf2 block – Nrf2 qHTS screen for inhibitors | A549 ARE-Fluc reporter, luciferase luminescence, 18-24 h | Potency, µM (top dose mostly 46 µM), most hits filed as inhibitors | hit rate 2.1% among 360,000 | AID 504444, 2011; further: nearly all actives have a fitted effect of over 60% in size
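Reporter: ARE-Fluc in A549. Exposure: 18-24 h, 37 °C, 5% CO2, 5% FBS OPTI-MEM. Readouts: fluorescent cytotoxicity (CellTiter-Fluor), then luminescent Nrf2 signal after BugLite.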
HepG2 viability – qHTS for Inhibitors of TGF-b: Cytotox Counterscreen. HepG2 CAGA-GFP viability, ATP luminescence, 18 h. Potency, µM (series often up to 46.1 µM), most hits filed as cytotoxic. hit rate 0.76% among 410,000
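CellTiter-Glo luminescence gave cytotoxicity after 18 hours at 37 degrees C. The cells were HepG2 CAGA-GFP in 1% FBS DMEM, stimulated with 500 pg/mL TGF-beta after compound addition. %Activity was normalised to no-cell wells (complete cell-killing) and DMSO (no toxicity), and curves were fitted and classified.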
A549 tox – Nrf2 qHTS screen for inhibitors: counterscreen for cytotoxicity; A549 ARE-Fluc cells, CellTiter-Fluor viability, 18-24 h; Potency, µM (series often up to 46 µM), hits mostly inhibitors; hit rate 0.16% among 390,000
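A549 ARE_Fluc cells in 5% FBS OPTI-MEM were exposed to compounds in concentration-response for 18-24 h at 37 deg C. Viability was read by CellTiter-Fluor fluorescence (Ex 405/Em 525) after 30 min, before the luciferase read.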
A number is an active result; n = inactive; u = inconclusive; x = no result given; ! = not confirmed by another sample; [ ] = another dose, or the depositor's remark. The call rests on the fitted dose curve; in most records, active means well fitted curve in the direction sought with a large enough effect; inconclusive means small, poorly fitted or top-dose-only effect, or another doubt; inactive means no such curve, though single readings can be large; an effect the other way counts as inactive or inconclusive.

SMILES	ATXN2 expr inh	TGFb SMAD3 inh	ATXN viability	Nrf2 block	HepG2 viability	A549 tox
Cc1ccc(C)c(OCC(O)CN2CCC(CN3C(=O)c4cccc5cccc(c45)C3=O)CC2)c1 (stereo not given)	28µM	u	x	n	n	n
CC(C)C[C@H](NC(=O)c1[nH]cnc1C(=O)N[C@@H](Cc1ccccc1)C(=O)OCc1ccccc1)C(=O)OC(C)(C)C	n	u	n	u	n	n
Cc1ccc(C)c(NC(c2ccccc2)c2nnc(-c3ccccc3F)o2)c1 (stereo not given)	n	n	n	n	n	n
Cc1ccccc1NC(=O)C1CCN(S(=O)(=O)c2c(C)noc2/C=C/c2ccco2)CC1	x	n	x	n	n	n
Cc1nc(N2CCN(Cc3ccc4c(c3)OCO4)CC2)nc2c1C(=O)CC(c1ccco1)C2 (stereo not given)	n	n	n	12µM	n	n
Cc1ccccc1NC1=C/C(=N\S(=O)(=O)c2ccc(C(=O)O)cc2)c2ccccc2C1=O	8.9µM	u	10µM	n	18µM	n
CCc1ccc(CN(Cc2ccco2)c2cnc(S(C)(=O)=O)nc2C(=O)Nc2ccccc2Cl)cc1	n	7.9µM	n	n	n	n
CCOC(=O)c1cnc2ccc(OC)cc2c1Nc1ccc(N2CCN(C)CC2)cc1	u	u	n	n	n	n
CC1(O)CC(c2ccc(Cl)cc2)=NN1C(=O)c1ccc([N+](=O)[O-])cc1 (stereo not given)	u	u	n	18.4µM	n	u
CC(=O)c1ccc(NC(=O)CSC2=Nc3ccccc3N=C(c3ccc(F)cc3)C2)cc1	n	u	n	x	n	n
CCOC(=O)C1=C(C)NC(C)=C(C(=O)OCC)C1C(=O)OCC(=O)N(C)Cc1ccccc1	n	n	n	n	n	n
FC(F)Oc1ccc(NC(=S)Nn2cnnc2)cc1	u	16µM	n	n	n	n
CCCCc1c(-c2cccc(OC)c2)ncn1CCc1ccccc1OC	22µM	x	x	x	x	x
Cc1c(OCC(=O)NC2CC(C)(C)NC(C)(C)C2)ccc2c1oc(=O)c1ccccc12	18µM	n	u	n	n	n
COc1ccc(NC(=O)c2nc(SCc3ccccc3F)ncc2Cl)cc1	x	n	x	n	n	n
COc1ccc(Cn2c(O)c(/C=N/NC(=O)c3cccnc3)c3ccccc3c2=O)cc1	u	u	x	n	n	n
Cc1cc(C)c2c(=O)n3c(nc2c1)C(CC(C)C)NC(=O)c1cccnc1-3 (stereo not given)	n	u	u	x	n	x
NC1=NC[C@H](c2ccccc2)N1CCc1cc(C(F)(F)F)cc(C(F)(F)F)c1	u	11µM	x	n	n	n
CN(c1cccc(NC(=O)c2ccc(Cl)c(S(=O)(=O)Nc3ccccc3)c2)c1)S(C)(=O)=O	n	n	n	20.6µM	n	n
CC1CC2(C)Oc3ccccc3CC2C(C)C1CNCCCN(C)C (stereo not given)	14.1µM	u	u	n	12.6µM	n
O=C(Nc1cccc([N+](=O)[O-])c1)c1ccc([N+](=O)[O-])o1	x	u	u	x	n	x
CCOc1ccc(Cl)cc1-c1cc(C(=O)Nc2ccc(F)cc2)[nH]n1	u	u	u	x	n	x
COCCCNC(=O)C[C@H]1C[C@H](C(=O)N(C(C)C)C(C)C)[C@@]2(C)c3[nH]c4cc(-c5ccco5)ccc4c3CCN2C1=O	n	11µM	n	u	n	n
COc1ccc(-c2nnc(C3CCN(S(=O)(=O)c4cccc(Cl)c4)CC3)o2)cc1	18µM	u	11µM	n	n	n
O=C(COc1ccc(Cl)cc1)Nc1cccc(S(=O)(=O)NC2=NCCCCC2)c1	n	n	u	26µM	n	n
SMILES	ATXN2 expr inh	TGFb SMAD3 inh	ATXN viability	Nrf2 block	HepG2 viability	A549 tox
Cc1ccc(NC(=O)CN2C(=O)C(=O)N(C3CCCC3)C2=O)c(Cl)c1	n	n	n	n	n	n
Cc1cc(Nc2cccc(C(F)(F)F)c2)nc2ccc(NC(=O)c3cccnc3)cc12	u	u	18µM	21µM	n	u
COC(=O)c1cnn(-c2ccc(C(=O)Nc3cccc(C(C)=O)c3)cc2)c1N	n	n	n	x	n	n
COc1ccc(OC)c(/C=C/C(=O)Nc2cccc(S(=O)(=O)N3CCCC3)c2)c1	x	n	n	13µM	n	n
CCNc1nc(NCC)n2c(SC(C(=O)Nc3cc(Cl)cc(Cl)c3)c3ccccc3)nnc2n1 (stereo not given)	25µM	n	x	u	n	n
O=C(c1ccc(CSc2nc3ccncc3[nH]2)cc1)N1CCCCCC1	u	n	n	n	n	n
COc1ccc(-c2csc(NC(=O)C3CCCCN3S(=O)(=O)c3ccccc3)n2)cc1 (stereo not given)	n	n	n	23µM	n	n
FC(F)(F)c1cccc(NC(=S)NCc2ccc(Cl)cc2)c1	u	10µM	x	u	16µM	n
CSc1ncccc1C(=O)N1CCN(S(=O)(=O)c2cc(C)ccc2C)CC1	n	n	n	n	n	n
CCc1cccc(C)c1Nc1c(-c2ccsc2)nc2ncccn12	x	u	x	n	n	n
CCCN1C(C(=O)c2ccccc2)=C(OC(=O)COc2ccccc2)c2ccccc2S1(=O)=O	x	u	x	23.1µM	n	u
O=C(Nc1ccc(OC(F)(F)F)cc1)c1[nH]ncc1[N+](=O)[O-]	n	11µM	n	7.3µM	n	u
COc1cccc(NC(=O)c2oc3ccccc3c2NC(=O)Cc2cccc(C)c2)c1	n	n	n	n	n	n
CCCn1c(=O)c2[nH]c(-c3ccc(OCC(=O)Nc4ccc(C#N)cc4)cc3)nc2n(CCC)c1=O	n	n	n	n	n	n
O=C(NC1CCCCCC1)c1c2c(nc3ccccc13)CCN(Cc1ccccc1)C2	n	n	u	u	n	n
Cc1cc(NC(=O)c2ccc(Cl)c(S(=O)(=O)N3CCCCC3)c2)no1	n	n	n	23.1µM	n	n
O=C(COc1ccc2c(c1)oc(=O)c1ccccc12)NCCN1CCOCC1	n	n	n	n	n	n
O=C(c1cccs1)N1C[C@@H](n2cc(-c3ccc(F)cc3)nn2)[C@H](O)C[C@@H]1c1ccccc1	n	n	n	x	n	x
CCC(=O)N(C1=C(NC)C(=O)c2ccccc2C1=O)C(C)C	x	u	u	16µM	n	u
C#CC[N+]1(CC#Cc2ccccc2)CCCCC1	n	u	u	n	n	n
COC(=O)c1ccccc1NC(=O)C1=CC(c2ccc(C)cc2)=NS(=O)(=O)N1C	n	n	n	18µM	n	n
C[C@H](CO)N1C[C@H](C)[C@@H](CN(C)C(=O)NC2CCCCC2)Oc2c(NC(=O)Nc3ccc(C(F)(F)F)cc3)cccc2C1=O	u	14.1µM	u	u	n	n
Cc1cccc(N2CCN(S(=O)(=O)c3ccc4[nH]c(=O)ccc4c3)CC2)c1C	n	u	u	18µM	n	n
CC(C)NC(=O)CC(c1ccccc1)c1cc(Br)ccc1O (stereo not given)	n	n	n	n	n	n
COc1ccc(C(=O)c2sc(Nc3cccc(OC)c3)c(C(=O)Nc3cccc(C)c3C)c2N)cc1	n	u	n	23µM	n	u
Cc1[nH]n(-c2ccc(Br)cc2)c(=O)c1/C=N/NC(=O)c1ccccc1	x	3.5µM	n	u	n	u
